High-throughput results as filed in PubChem BioAssay.
Tg IFNy HTS: blocks Toxoplasma gondii growth in the presence of IFN-gamma; Toxoplasma gondii growth in IFN-gamma-treated host cells; stronger effect = lower value; activity change, negative = inhibition, % (test concentration not listed); actives 3.8% (n = 69,000); AID 1259416; in the data active means activity change below about -70%, passing the limit was not always enough;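 further: host cells are HeLa cells infected with Toxoplasma gondii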
An asterisk follows results filed as active; ! = a repeat was not active. Many of the other results were omitted from the sample, so hits are more common in it than they were.

SMILES	Tg IFNy HTS
CN(C)CCCN1c2ccccc2CCc2ccc(Cl)cc21	-70*!
COc1cc([C@@H]2c3cc4c(cc3[C@@H](O[C@@H]3O[C@@H]5CO[C@@H](c6cccs6)O[C@H]5[C@H](O)[C@H]3O)[C@H]3COC(=O)[C@H]23)OCO4)cc(OC)c1O	-71*
CS(=O)(=O)c1snnc1C1CCCN(Cc2cn(CC(N)=O)c3ccccc23)C1 (centres undefined)	48
CCCN1C(=O)CCc2cc(NC(=O)c3ccn(CC)n3)ccc21	96
C=CCOCC1CN(C(=O)c2ccncc2F)Cc2ccnn2C1 (centres undefined)	8
C[C@H]1CCCCO[C@@H](CN(C)C(=O)C2CCCCC2)[C@@H](C)CN([C@@H](C)CO)C(=O)c2cc(NS(=O)(=O)c3ccccc3)ccc2O1	-31
CC(C)NC(=O)CCC1Nc2c3ccccc3nc(=S)n2C1=O (centres undefined)	13
Cc1ccc(S(=O)(=O)Nc2cnc3ccccc3c2)cc1	-53
CN1c2ccc(-c3cccc(C#N)c3)cc2[C@H]2[C@H](CCN2C(=O)Cc2ccccn2)[C@H]1CO	16
COc1ccc(NC(=O)N2CCCC3(C2)Nc2cccnc2NC3=NC2CCCC2)c(C)c1 (centres undefined)	36
CC1(C)C2CC[C@]3(C)C(C(=O)C=C4[C@H]5C[C@@](C)(C(=O)O)CC[C@]5(C)CC[C@]43C)[C@@]2(C)CC[C@@H]1O (some centres undefined)	8
O=C(c1cc(C2CCCN(c3ncccn3)C2)[nH]n1)N1CCOCC1 (centres undefined)	13
Oc1ccccc1-c1nnco1	8
COC(=O)c1c(NCc2ccc(OC)cc2)c2cccc(Cl)c2[nH]c1=O	-29
Cc1nc(-c2ccc(F)cc2)sc1CCNC(=O)C(=O)Nc1ccc2c(c1)OCCO2	-40
C[C@@]1(O)CCN(C(=O)CN2C(=O)CNC2=O)C[C@@H]1Cc1ccccc1	-46
CCCCOc1ccc(CC(=O)NO)cc1	-100*!
COc1ccc([C@@H]2C/C=C\C[C@H](c3ccc4c(c3)OCO4)NC(=O)[C@H](c3ccccc3)CC(=O)N2)c(OC)c1	21
O=C(O)c1ccccc1C1CCN(C(=O)Cc2c[nH]c3ccccc23)C1 (centres undefined)	-42
Cc1[nH]c2c(c1C(=O)N1CCCC(O)(CO)CC1)C(=O)CCC2 (centres undefined)	-2
Cc1nc(-c2ccc(F)cc2)sc1CCNC(=O)Cc1ccc(F)cc1	-11
COc1ccc2c(c1)c(=O)oc1cc3occ(C(C)(C)C)c3cc12	-32
Cc1ccc2c(c1)c(Cn1ccnc1-c1cccs1)nn2C	3
CCCc1cnc(C)nc1N1CCC(O)(c2ccc(C)cn2)CC1	-18
CN(Cc1nc(N2CCCC2)ncc1-c1ccncc1)C(=O)Cc1cccc(F)c1	-19
SMILES	Tg IFNy HTS
CN(C)CCN1C(=O)c2cccc3cc(NC(N)=O)cc(c23)C1=O	-32
COC(=O)c1c(C)nc2n(Cc3ccccc3)c3ccccc3n12	-84*
CN(Cc1cccc2ncccc12)C(=O)c1cnn(-c2ccc(F)cc2)c1	-40
O=C(NCc1nn[nH]n1)C1CCCN(C2CCN(CCc3ccccc3)CC2)C1 (centres undefined)	-2
CN1C(=O)c2cc(NC(=O)Nc3ccccc3Cl)ccc2OC[C@H]2O[C@@H](CC(=O)NCCCN3CCOCC3)CC[C@@H]21	0
C[C@@H]1CCCCO[C@@H](CN(C)Cc2ccc3c(c2)OCO3)[C@H](C)CN([C@H](C)CO)C(=O)c2cc(NS(=O)(=O)c3cn(C)cn3)ccc2O1	-26
CC(C)N(C)C(=O)C1=NOC2(CCN(C(=O)c3ccccn3)C2)C1 (centres undefined)	0
O=C(CSc1nc2c(c(=O)n1-c1ccccc1)SCC2)Nc1ccc(-c2ccccc2)cn1	-73*
C[C@@H]1CN([C@H](C)CO)C(=O)c2ccccc2-c2ccccc2CO[C@H]1CN(C)C(=O)Nc1ccc(-c2ccccc2)cc1	-76*
Cc1oc(C(C)C)cc1C(=O)N1CCc2c(c(C(=O)O)nn2CC2CC2)C1	8
CN(C)CCNC(=O)c1cc2n(n1)CCN(C(=O)C1CCCNCC1)C2 (centres undefined)	3
Cc1ccc(NC(=O)C(=O)NCCc2sc(-c3cccc(F)c3)nc2C)c(C)c1	1
COC(=O)c1c(NCc2cc(F)cc(F)c2)c2cccc(Cl)c2[nH]c1=O	-98*
CCCc1nc(N2CCC3(CC2)CN(C)C(=O)O3)c2cnn(C)c2n1	30
CN(C)C1CC2(CCN(S(=O)(=O)c3cn(C)cn3)CC2)C1	5
COc1ccc(-c2nc(Nc3ccccc3)c3ccccc3n2)cc1	-38
CCC(C)n1ncn(-c2ccc(N3CCN(c4ccc(OC[C@H]5CO[C@](Cn6cncn6)(c6ccc(Cl)cc6Cl)O5)cc4)CC3)cc2)c1=O (some centres undefined)	-52
CN1CCCN=C1COC(=O)C(O)(c1ccccc1)C1CCCCC1 (centres undefined)	-74*!
Cc1nn(C)c(C)c1-c1cc(C(=O)N2CC(c3ccncc3)C2)n(C)n1	-8
COCCCNC(=O)Cn1ncc2c(N3CCCCCC3)ncnc21	170
Fc1ccc(-n2cc(CCCCN3CCC4(CC3)OCc3ccccc34)c3ccccc32)cc1	-76*
CCN1c2cc(C)ccc2-n2cccc2C12CCN(S(=O)(=O)c1ccc3c(c1)CCCC3)CC2	-81*
O=C(O)COCCN1CCN(C(c2ccccc2)c2ccc(Cl)cc2)CC1 (centres undefined)	18
COc1cccc(C(=O)Nc2ccc(-c3nc(Cn4nc(C)cc4C)c(C)o3)cc2)c1	-62
